Data: PubChem BioAssay (EPA / NIEHS)
Several values for one entry are separate records, joined by “and”; a condition that tells them apart may be missing. Equal entries are not always repeated. Activity calls are given as the source filed them. The calls were made as follows: active = hit-call score of the fitted dose curve at least 0.9, where 1 is the maximum; inactive = score below 0.9.

What was measured:
Details in all cases: mRNA level, 48 h; actives raise or lower the signal
[1] = read-out: Bcl-2 (BAD) gene, BAD (gene 572); assay: LTEA_HepaRG_BAD: Life Technologies and Expression Analysis (LTEA) Assay for Bcl-2 (BAD) gene using HepaRG (AID 2283469)
Summary of the method: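 Activity values reflect up- or down-regulation of BAD mRNA in human HepaRG hepatic cells treated 48 h in serum-free medium, with eight-point half-log dosing capped at 100 uM and 0.5% DMSO vehicle.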

[2] = read-out: Bcl-2 (BAX) gene, BAX (gene 581); assay: LTEA_HepaRG_BAX: Life Technologies and Expression Analysis (LTEA) Assay for Bcl-2 (BAX) gene using HepaRG (AID 2283470)
Summary of the method: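 Human HepaRG cells treated in duplicate for 48 h across eight concentrations (max 100 uM, 0.5% DMSO); BAX expression measured by qRT-PCR.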

[3] = read-out: adenosine kinase (ADK) gene, ADK (gene 132); assay: LTEA_HepaRG_ADK: Life Technologies and Expression Analysis (LTEA) Assay for adenosine kinase (ADK) gene using HepaRG (AID 2283471)
Summary of the method: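 Differentiated HepaRG cells dosed 48 h in serum-free induction medium, 0.5% DMSO vehicle, eight half-log concentrations from 100 uM, in duplicate. ADK mRNA by TaqMan qRT-PCR normalised to ACTB, GAPDH, POLR2A; bidirectional fit versus DMSO.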

[4] = read-out: Alpha-fetoprotein (AFP) gene, AFP (gene 174); assay: LTEA_HepaRG_AFP: Life Technologies and Expression Analysis (LTEA) Assay for Alpha-fetoprotein (AFP) gene using HepaRG (AID 2283472)
Summary of the method: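 Measures AFP mRNA change in HepaRG after 48 h chemical exposure (8 half-log concentrations, highest 100 uM, 0.5% DMSO). Fold change relative to DMSO, fitted in both directions.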

BCL2L11 (gene 10018) = assay: LTEA_HepaRG_BCL2L11: Life Technologies and Expression Analysis (LTEA) Assay for Bcl-2 (BCL2L11) gene using HepaRG (AID 2283473)
Summary of the method: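 HepaRG, 48 h exposure, 8-pt half-log series from 100 uM in 0.5% DMSO, duplicates; qRT-PCR (Fluidigm TaqMan) for BCL2L11, housekeeping-normalized; bidirectional curve fit relative to DMSO baseline.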

[5] = read-out: Apolipoprotein A-V (APOA5) gene, APOA5 (gene 116519); assay: LTEA_HepaRG_APOA5: Life Technologies and Expression Analysis (LTEA) Assay for Apolipoprotein A-V (APOA5) gene using HepaRG (AID 2283474)
Summary of the method: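 HepaRG, 48 h chemical exposure in serum-free induction medium, 8-pt half-log series (top 100 uM), 0.5% DMSO vehicle, duplicates. Readout: APOA5 mRNA by qRT-PCR, housekeeping-normalized; bidirectional fit vs DMSO baseline.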

[6] = read-out: Apoptosis regulator Bcl-2 (Homo sapiens) (UniProt P10415); assay: LTEA_HepaRG_BCL2: Life Technologies and Expression Analysis (LTEA) Assay for Bcl-2 gene using HepaRG (AID 2283475)
Summary of the method: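 Each chemical was tested in duplicate on HepaRG cultures held in serum-free induction medium for 48 h, highest concentration 100 uM with half-log dilutions. Transcript levels came from multiplexed qRT-PCR, normalised to housekeeping genes; activity was scored in either direction relative to DMSO.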

[7] = read-out: Bcl-2 (BID) gene, BID (gene 637); assay: LTEA_HepaRG_BID: Life Technologies and Expression Analysis (LTEA) Assay for Bcl-2 (BID) gene using HepaRG (AID 2283476)
Summary of the method: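 Assay used HepaRG hepatic cells treated 48 h in serum-free medium with half-log dilutions from 100 uM. Endpoint: BID mRNA, qRT-PCR, normalized to ACTB/GAPDH/POLR2A.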

Caspase-3 (Homo sapiens) = Caspase-3 (Homo sapiens) (UniProt P42574); assay: LTEA_HepaRG_CASP3: Life Technologies and Expression Analysis (LTEA) Assay for cysteine-aspartic acid protease (CASP3) using HepaRG (AID 2283477)
Summary of the method: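 HepaRG, 48 h exposure, 8 conc. (top 100 uM, half-log steps, duplicate), 0.5% DMSO vehicle; qRT-PCR of CASP3 transcript, housekeeping-normalised (ACTB/GAPDH/POLR2A); bidirectional curve fit vs DMSO baseline.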

[8] = read-out: Cytochrome P450 (CYP1A2), CYP1A2 (gene 1544); assay: LTEA_HepaRG_CYP1A2: Life Technologies and Expression Analysis (LTEA) Assay for Cytochrome P450 (CYP1A2) using HepaRG (AID 2283479)
Summary of the method: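 HepaRG, 48 h exposure, top 100 uM, half-log 8-pt, 0.5% DMSO vehicle, duplicates. Readout: TaqMan qRT-PCR of CYP1A2 mRNA, housekeeping-normalized (ACTB/GAPDH/POLR2A). Gain/loss fit relative to DMSO baseline.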

[9] = read-out: cysteine-aspartic acid protease (CASP8), CASP8 (gene 841); assay: LTEA_HepaRG_CASP8: Life Technologies and Expression Analysis (LTEA) Assay for cysteine-aspartic acid protease (CASP8) using HepaRG (AID 2283480)
Summary of the method: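 Concentration-response in duplicate up to 100 uM (half-log steps, 0.5% DMSO) on differentiated HepaRG cultures for 48 h. Expression change of CASP8 mRNA is determined by TaqMan qRT-PCR with housekeeping-gene normalization.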

[10] = read-out: Cytochrome P450 (CYP2B6), CYP2B6 (gene 1555); assay: LTEA_HepaRG_CYP2B6: Life Technologies and Expression Analysis (LTEA) Assay for Cytochrome P450 (CYP2B6) using HepaRG (AID 2283481)
Summary of the method: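 Read-out is CYP2B6 mRNA by TaqMan qRT-PCR, normalized to three housekeeping genes and fitted bidirectionally against 0.5% DMSO baseline. Human HepaRG cells received test chemicals for 48 h, top concentration 100 uM, half-log dilutions.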

[11] = read-out: Cytochrome P450 2C19 (Homo sapiens) (UniProt P33261); assay: LTEA_HepaRG_CYP2C19: Life Technologies and Expression Analysis (LTEA) Assay for CYP2C19 using HepaRG (AID 2283482)
Summary of the method: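 HepaRG, 48 h chemical exposure, 8-pt half-log series from 100 uM in 0.5% DMSO, duplicates. Readout: CYP2C19 mRNA by TaqMan qRT-PCR, housekeeping-normalized. Bidirectional fit vs DMSO baseline; phenobarbital 1mM as induction control.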

CYP2C8 (gene 1558) = assay: LTEA_HepaRG_CYP2C8: Life Technologies and Expression Analysis (LTEA) Assay for CYP2C8 using HepaRG (AID 2283483)
Summary of the method: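 This is a transcriptional endpoint in HepaRG cultures: 48 h exposure, highest concentration 100 uM. CYP2C8 mRNA is quantified by TaqMan qRT-PCR.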

CYP2C9 (gene 1559) = assay: LTEA_HepaRG_CYP2C9: Life Technologies and Expression Analysis (LTEA) Assay for CYP2C9 using HepaRG (AID 2283484)
Summary of the method: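 Eight-point concentration-response (highest 100 uM, half-log dilutions) in HepaRG cells for 48 h; CYP2C9 expression by qRT-PCR normalized to ACTB, GAPDH, POLR2A. Bidirectional fit, DMSO baseline.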

CYP2E1 (gene 1571) = assay: LTEA_HepaRG_CYP2E1: Life Technologies and Expression Analysis (LTEA) Assay for CYP2E1 using HepaRG (AID 2283485)
Summary of the method: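 Assay uses 48 h exposure of HepaRG hepatic cells, eight concentrations to 100 uM. Expression of CYP2E1 is quantified by TaqMan qRT-PCR with ACTB, GAPDH and POLR2A normalization; curves fitted in both directions relative to vehicle.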

CYP4A11 (gene 1579) = assay: LTEA_HepaRG_CYP4A11: Life Technologies and Expression Analysis (LTEA) Assay for CYP4A11 using HepaRG (AID 2283486)
Summary of the method: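 CYP4A11 transcript levels were quantified by TaqMan qRT-PCR after HepaRG human liver cells were treated for 48 hours with test chemicals (top 100 uM, half-log dilutions, 0.5% DMSO). Gain or loss of signal was fitted relative to DMSO.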

[12] = read-out: Cytochrome P450 3A4 (Homo sapiens) (UniProt P08684); assay: LTEA_HepaRG_CYP3A4: Life Technologies and Expression Analysis (LTEA) Assay for CYP3A4 using HepaRG (AID 2283487)
Summary of the method: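 Differentiated HepaRG cells in serum-free induction medium exposed in duplicate for 48 h to 8 half-log concentrations up to 100 uM in 0.5% DMSO. CYP3A4 mRNA measured by qRT-PCR normalized to ACTB, GAPDH and POLR2A; bidirectional fit versus DMSO.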

[13] = read-out: DNA damage-inducible transcript 3 (DDIT3), DDIT3 (gene 1649); assay: LTEA_HepaRG_DDIT3: Life Technologies and Expression Analysis (LTEA) Assay for DNA damage-inducible transcript 3 (DDIT3) using HepaRG (AID 2283488)
Summary of the method: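 Eight-point concentration-response (100 uM highest, half-log dilutions) in HepaRG, 48 h, duplicate wells. Endpoint: qRT-PCR mRNA, normalized (ACTB, GAPDH, POLR2A), bidirectional fitting with DMSO as baseline.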

[14] = read-out: Cytochrome P450 (CYP24A1), CYP24A1 (gene 1591); assay: LTEA_HepaRG_CYP24A1: Life Technologies and Expression Analysis (LTEA) Assay for Cytochrome P450 (CYP24A1) using HepaRG (AID 2283478)
Summary of the method: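 qRT-PCR read-out: CYP24A1 transcript levels normalized to three housekeeping genes, bidirectional curve fits against 0.5% DMSO baseline. Human HepaRG cells treated 48 h with chemicals at eight concentrations from 100 uM in half-log steps.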

Apoptosis regulator Bcl-2 (Homo sapiens), sequence (P10415 whole entry, looked up): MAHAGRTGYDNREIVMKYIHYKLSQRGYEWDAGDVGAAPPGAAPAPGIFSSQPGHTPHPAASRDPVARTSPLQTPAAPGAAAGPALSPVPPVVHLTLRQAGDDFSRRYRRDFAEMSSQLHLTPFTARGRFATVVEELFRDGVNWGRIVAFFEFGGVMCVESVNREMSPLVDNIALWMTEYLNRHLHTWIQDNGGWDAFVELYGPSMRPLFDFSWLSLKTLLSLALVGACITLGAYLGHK
Cytochrome P450 3A4 (Homo sapiens), sequence (P08684 whole entry, looked up): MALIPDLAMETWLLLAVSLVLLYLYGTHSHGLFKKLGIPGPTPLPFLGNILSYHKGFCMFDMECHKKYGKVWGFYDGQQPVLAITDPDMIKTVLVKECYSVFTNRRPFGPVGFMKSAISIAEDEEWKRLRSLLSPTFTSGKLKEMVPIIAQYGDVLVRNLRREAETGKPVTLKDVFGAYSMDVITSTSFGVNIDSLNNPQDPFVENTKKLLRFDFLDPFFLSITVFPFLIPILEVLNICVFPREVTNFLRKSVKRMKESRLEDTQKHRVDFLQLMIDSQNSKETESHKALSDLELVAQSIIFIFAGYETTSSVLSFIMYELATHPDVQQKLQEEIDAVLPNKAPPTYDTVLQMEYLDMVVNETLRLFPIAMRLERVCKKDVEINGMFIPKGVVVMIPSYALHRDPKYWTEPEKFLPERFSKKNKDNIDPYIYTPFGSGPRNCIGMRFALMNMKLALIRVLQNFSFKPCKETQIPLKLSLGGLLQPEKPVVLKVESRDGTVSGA
Caspase-3 (Homo sapiens), sequence (P42574 whole entry, looked up): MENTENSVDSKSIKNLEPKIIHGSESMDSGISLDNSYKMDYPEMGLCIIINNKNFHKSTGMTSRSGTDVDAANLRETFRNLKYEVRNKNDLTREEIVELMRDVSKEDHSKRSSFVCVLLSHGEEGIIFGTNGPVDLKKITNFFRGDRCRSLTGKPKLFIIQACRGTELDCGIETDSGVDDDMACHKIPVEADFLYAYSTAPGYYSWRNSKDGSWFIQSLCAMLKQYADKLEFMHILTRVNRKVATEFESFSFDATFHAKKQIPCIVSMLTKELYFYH
Cytochrome P450 2C19 (Homo sapiens), sequence (P33261 whole entry, looked up): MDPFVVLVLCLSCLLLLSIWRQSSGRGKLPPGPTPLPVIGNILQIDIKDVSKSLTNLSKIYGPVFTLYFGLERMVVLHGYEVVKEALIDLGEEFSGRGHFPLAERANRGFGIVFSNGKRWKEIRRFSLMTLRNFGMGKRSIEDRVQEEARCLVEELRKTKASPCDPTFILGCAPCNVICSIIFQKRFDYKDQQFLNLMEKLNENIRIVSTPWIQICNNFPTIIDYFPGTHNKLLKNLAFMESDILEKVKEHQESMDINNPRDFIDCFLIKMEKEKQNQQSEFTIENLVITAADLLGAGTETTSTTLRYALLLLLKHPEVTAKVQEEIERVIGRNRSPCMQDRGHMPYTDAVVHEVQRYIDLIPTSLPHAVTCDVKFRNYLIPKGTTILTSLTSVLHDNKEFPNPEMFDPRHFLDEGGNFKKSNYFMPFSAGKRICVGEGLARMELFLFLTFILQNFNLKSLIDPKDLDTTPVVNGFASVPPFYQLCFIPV

## CCOC(=O)CC(SP(=S)(OC)OC)C(=O)OCC (stereo not drawn)
[1]
  outcome: inactive
[2]
  outcome: inactive
[3]
  outcome: inactive
[4]
  outcome: inactive
BCL2L11 (gene 10018)
  outcome: inactive
[5]
  outcome: inactive
[6]
  outcome: inactive
[7]
  outcome: inactive
Caspase-3 (Homo sapiens)
  outcome: inactive
[8]
  AC50: 13.8 µM (active)
[9]
  outcome: inactive
[10]
  AC50: 50 µM (active)
[11]
  outcome: inactive
CYP2C8 (gene 1558)
  outcome: inactive
CYP2C9 (gene 1559)
  outcome: inactive
CYP2E1 (gene 1571)
  outcome: inactive
CYP4A11 (gene 1579)
  outcome: inactive
[12]
  outcome: inactive
[13]
  outcome: inactive

## CC1COC(Cn2cncn2)(c2ccc(Oc3ccc(Cl)cc3)cc2Cl)O1 (stereo not drawn)
[1]
  outcome: inactive
[2]
  AC50: 13 µM (active)
[3]
  outcome: inactive
[4]
  AC50: 11 µM (active)
[5]
  AC50: 12.8 µM (active)
[6]
  AC50: 12.8 µM (active)
[7]
  AC50: 12 µM (active)
Caspase-3 (Homo sapiens)
  outcome: inactive
[14]
  AC50: 50 µM (active)
[8]
  outcome: inactive
[9]
  outcome: inactive
[10]
  AC50: 9.66 µM (active)
[11]
  AC50: 27.1 µM (active)
CYP2C8 (gene 1558)
  AC50: 9.46 µM (active)
CYP2C9 (gene 1559)
  AC50: 15.7 µM (active)
CYP2E1 (gene 1571)
  AC50: 8.67 µM (active)
CYP4A11 (gene 1579)
  AC50: 12.9 µM (active)
[12]
  AC50: 23.2 µM (active)
[13]
  AC50: 12 µM (active)

## CNC(=S)S
[1]
  outcome: inactive
[2]
  outcome: inactive
[3]
  outcome: inactive
[4]
  outcome: inactive
BCL2L11 (gene 10018)
  outcome: inactive
[5]
  outcome: inactive
[6]
  outcome: inactive
[7]
  outcome: inactive
Caspase-3 (Homo sapiens)
  outcome: inactive
[14]
  outcome: inactive
[8]
  AC50: 50 µM (active)
[9]
  outcome: inactive
[10]
  AC50: 29.7 µM (active)
[11]
  outcome: inactive
CYP2C8 (gene 1558)
  outcome: inactive
CYP2C9 (gene 1559)
  outcome: inactive
CYP2E1 (gene 1571)
  outcome: inactive
CYP4A11 (gene 1579)
  outcome: inactive
[12]
  outcome: inactive
[13]
  outcome: inactive

## CO/C=C(/C(=O)OC)c1ccccc1Oc1cc(Oc2ccccc2C#N)ncn1
[1]
  outcome: inactive
[2]
  AC50: 77.2 µM (active) and 69 µM (active) and 72.1 µM (active)
[3]
  outcome: inactive
[4]
  AC50: 37.9 µM (active) and 69.5 µM (active) and 25.5 µM (active)
BCL2L11 (gene 10018)
  AC50: 84.5 µM (active) and 73.8 µM (active) and 84.6 µM (active)
[5]
  AC50: 91.8 µM (active) and 78 µM (active) and 74.3 µM (active)
[6]
  AC50: 86.3 µM (active) and 85.9 µM (active) and 86.9 µM (active)
[7]
  outcome: inactive
Caspase-3 (Homo sapiens)
  outcome: inactive
[8]
  AC50: 84.5 µM (active) and 65.9 µM (active) and 66.5 µM (active)
[9]
  outcome: inactive
[10]
  AC50: 75.2 µM (active) and 72.2 µM (active) and 71.5 µM (active)
[11]
  AC50: 84.1 µM (active) and 83.3 µM (active) and 82.3 µM (active)
CYP2C8 (gene 1558)
  AC50: 79.9 µM (active) and 79.2 µM (active) and 78.1 µM (active)
CYP2C9 (gene 1559)
  AC50: 79.1 µM (active) and 79 µM (active) and 93.4 µM (active)
CYP2E1 (gene 1571)
  AC50: 34.6 µM (active) and 50 µM (active) and 33.2 µM (active)
CYP4A11 (gene 1579)
  AC50: 66.4 µM (active) and 68.3 µM (active) and 40.2 µM (active)
[13]
  AC50: 77.9 µM (active) and 94.2 µM (active) and 77.2 µM (active)

## COc1ccc(C(c2ccc(OC)cc2)C(Cl)(Cl)Cl)cc1
[1]
  outcome: inactive
[2]
  outcome: inactive
[3]
  outcome: inactive
[4]
  AC50: 78.4 µM (active)
[5]
  AC50: 70.9 µM (active)
[6]
  AC50: 86.3 µM (active)
[7]
  outcome: inactive
Caspase-3 (Homo sapiens)
  outcome: inactive
[8]
  outcome: inactive
[9]
  outcome: inactive
[10]
  AC50: 12.4 µM (active)
[11]
  AC50: 12.7 µM (active)
CYP2C8 (gene 1558)
  outcome: inactive
CYP2C9 (gene 1559)
  outcome: inactive
CYP2E1 (gene 1571)
  AC50: 66 µM (active)
CYP4A11 (gene 1579)
  AC50: 79 µM (active)
[13]
  AC50: 75 µM (active)
